The values that follow come from PubChem BioAssay AID2013 (Sanford-Burnham Center for Chemical Genomics, 2009).

Screen size: about 290,000 compounds; about 370 (0.13%) were called active. This is one part of a sample in which actives are shown more often than they occur. Entries with a potency or affinity are not part of this list. Values without a mark were called inactive.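 Rule for the calls: active = spots per cell inhibited over 60%, with over 100 cells counted and total cytoplasm intensity under 500,000; inconclusive = wells with under 100 cells, flagged as likely toxic; inactive = the rest.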

One may read the inhibition as the relative decrease from the control value, in per cent.

G-protein coupled receptor 55 (Homo sapiens), sequence (Q9Y2T6 whole entry, looked up): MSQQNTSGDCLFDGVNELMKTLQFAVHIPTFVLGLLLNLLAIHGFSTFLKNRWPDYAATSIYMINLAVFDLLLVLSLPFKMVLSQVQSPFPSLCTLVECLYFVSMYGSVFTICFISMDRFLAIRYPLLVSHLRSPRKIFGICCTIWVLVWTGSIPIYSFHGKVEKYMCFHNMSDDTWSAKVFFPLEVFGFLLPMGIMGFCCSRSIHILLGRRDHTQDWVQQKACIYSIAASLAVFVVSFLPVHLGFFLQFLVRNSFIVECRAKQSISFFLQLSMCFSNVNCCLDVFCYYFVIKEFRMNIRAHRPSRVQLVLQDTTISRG

The assay concerns the target G-protein coupled receptor 55 (Homo sapiens) (UniProt Q9Y2T6). As to the kind of experiment: GPR55 antagonists blocking LPI-driven arrestin recruitment, primary screen, imaging, U2OS, beta-arrestin-GFP, LPI agonist (AID 2013).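 Note: U2OS cells stably carrying GPR55 and arrestin-GFP stimulated by 5 µM LPI near EC80; imaged beta-arrestin-GFP aggregate spots per cell after agonist stimulation; plate controls were LPI-stimulated DMSO wells for no effect and DMSO wells without LPI for full effect.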 To be noted: U2OS GPR55 beta-arrestin-GFP translocation imaging, LPI antagonism; at 10 µM; stronger effect = higher value. (In general: Arrestin recruitment assays detect the binding of arrestin to an activated receptor.)
Consider `CC(C)C[C@H](NC(=O)Nc1ccccc1F)C(=O)O`, for which the inhibition is 2.2%.
On to `COc1ccccc1NC(=O)COc1ccc2c(c1)OCO2`, for which the inhibition was 19%.
With `Cc1cccc(C)c1NC(=O)Cn1c(=O)c2cccn2c2ccccc21`, the inhibition was 3.5%.
Take `COc1ccc(NC(=O)CCNS(=O)(=O)c2ccc(C)c(C)c2)cc1OC`: the inhibition was 0.7%.
Next, `O=C1CC(SC(=Nc2ccccc2)Nc2ccccc2)C(=O)N1c1cccc(Cl)c1` (configuration not stated): 17.2%; `COC(=O)C1=C(C)N(Cc2cccnc2)C(=O)C1`: -5.2%; `CCCCCCOC(=O)c1ccc(NC(=O)c2cc(OC)c(OC)c(OC)c2Br)cc1`: -0.3%.
Take `C#CCN1C(=O)S/C(=C\c2ccc(-c3ccc(Cl)c(C(=O)O)c3)o2)C1=O`: the inhibition was -15.9%.
As to `COc1ccc(Cl)cc1S(=O)(=O)n1ccnc1`, the inhibition was 4.2%.
`Cc1ccc(-c2nnc(Oc3ccc(NC(=O)c4ccccc4)cc3)c3ccccc23)cc1`: the inhibition was 9.6%.
Turning to `CCOC(=O)c1c(C)n(C)c2cc(Br)c(OC)cc12`, the inhibition is 7.4%.
For the compound `O=C(c1ccco1)N(CC1CCCO1)c1nc(-c2ccccc2)cs1` (configuration not stated), the inhibition was -1.7%.
Consider `O=C(Nc1cccc(F)c1)NC1CCN(Cc2ccccc2)CC1`, for which the inhibition is 6%.
Next, `Cc1c(NC(=O)CN2C(=O)NC(CCc3ccccc3)C2=O)c(=O)n(-c2ccccc2)n1C` (configuration not stated): 13.9%.
Next, `CN(c1ccccc1)c1ccc(/C=c2\s/c(=C(/C#N)C(=O)C(C)(C)C)n(Cc3ccco3)c2=O)cc1`: 74% (active); `Cn1nnc2c(N3CCCCC3)nccc21`: 14.8%; `CCOC(=O)c1c(CSc2nc(C)cc(C)c2C#N)n(C)c2cc(Br)c(OC(C)=O)cc12`: 1.8%.
As to `CSc1ccc(CN(C)C(=O)c2cc(=O)c3ccccc3o2)cc1`, the inhibition was -0.8%.
For `COc1ccc(C(=O)Nc2ccc(/C(C)=N/NC(=O)c3ccncc3)cc2)cc1`, the inhibition is 10.6%.
As for `COCCCNC(=O)c1ccc2c3c(onc13)-c1ccccc1C2=O`, the inhibition was 84.1% (active).
Regarding `CCOC(=O)c1ccc(NC(=S)N2CCC(O)CC2)cc1`, the inhibition is 1%.
For `O=C(NCc1ccco1)C1(c2ccc(Br)cc2)CCCC1` the value was 1.4%; for `CCOC(=O)c1sc2nc(N3CCOCC3)c3c(c2c1N)CC(C)(C)N(C)C3`, -4.1%; for `CCCSc1ccc(-c2nn(-c3ccccc3)cc2/C=C(/C#N)C(=O)NCCCOC)cc1`, -5.1%.
As to `COC(=O)c1c(-c2ccccc2)csc1N`, the inhibition was 1.1%.
As for `CC(=O)/C(=C\N(C)C)Sc1ccc(Cl)cc1`, the inhibition was 0.6%.
For the compound `CSCCNC(=O)c1ccc2nc(C3CCCCC3)oc2c1`, the inhibition is 4.5%.
Take `O=C1CC(SC(=Nc2ccccc2)Nc2ccccc2)C(=O)N1c1ccc(Cl)c(Cl)c1` (configuration not stated): the inhibition was 72.2% (active).
Turning to `Cc1cccc(NC(=S)N2CCC(NC(=O)c3ccco3)CC2)c1`, the inhibition was 7.3%.
Next, `COc1ccc2c(c1)[nH]c1c(N3CCSCC3)ncnc12`: -7.3%; `COc1ccc(C2(C(=O)N3CCC(n4nc(-c5ccccc5)oc4=O)CC3)CC2)cc1`: 7.7%; `O=C(c1cc2cc(Br)ccc2o1)N1CCN(c2ccccc2)CC1`: 5.9%.
Take `O=C(CSc1nnc(C2CCCCC2)n1Cc1ccccc1)NCc1ccco1`: the inhibition was -1.4%.
As for `COc1cc(S(=O)(=O)N2CCC(C(N)=O)CC2)c(C)cc1C`, the inhibition is -8.6%.
Turning to `Cc1ccccc1NC(=S)N(CCCN1CCOCC1)Cc1cccs1`, the inhibition is 54.6%.
For `CCN1C(=NCCc2cccnc2)N[C@@H](c2ccccc2)C(C(=O)OC)=C1C`, the inhibition was -18.1%.
Consider `Cc1cc(C(=O)Cn2nc(C(=O)O)c3ccccc3c2=O)c(C)n1C1CC1`, for which the inhibition is 3.9%.
Take `CCOC(=O)C(C)(C)N(Cc1ccccc1C)S(=O)(=O)c1ccc(Cl)c([N+](=O)[O-])c1`: the inhibition is 44%.
Regarding `CN1CCN(C(=S)SCC(=O)N2CCCc3ccccc32)CC1`, the inhibition was 23.2%.
`COC(=O)C1=C(C)N(Cc2ccccc2)C(=NCCc2ccccn2)N[C@H]1c1cccc(F)c1`: the inhibition was 38.8%.
`O=C(Cn1c(=O)c(=O)n(Cc2ccccc2)c2ccc(Cl)cc21)Nc1cccc(F)c1`: the inhibition was -4.5%.
`COc1ccc(C(OCC(O)CNCCc2ccccc2)c2ccc(OC)cc2)cc1` (configuration not stated): the inhibition was 8.1%.
For `CCc1nnc(NS(=O)(=O)c2ccc(NC(=O)/C=C/C(=O)O)cc2)s1` the value was 6.6%; for `COc1ccc(N2C(=O)CCC2=O)c(OC)c1`, 1.4%; for `Cc1ccc(OCC(=O)N/N=C/C=C/c2ccco2)cc1C`, -3.3%.
Regarding `COc1ccc(NC(C)=O)cc1NC(=O)CN1CCN(CC(=O)Nc2ccccc2Cl)CC1`, the inhibition was 21.6%.
As for `CC1=C(C(=O)OCc2ccccc2)C(c2ccc3ccccc3c2)NC(=O)N1CCCC(=O)O` (configuration not stated), the inhibition was 1.7%.
Next, `CCOC(=O)C1=C(C)NC(=O)NC1c1ccc(Br)o1` (configuration not stated): -4%; `CN(C)c1ccc(/C=N/n2c(COc3ccccc3)n[nH]c2=S)cc1`: 1.6%; `COc1ccc(S(=O)(=O)Nc2ccc(S(=O)(=O)Nc3ccc(F)cc3)cc2)cc1C`: 17.8%.
As to `O=C(Nc1nnc(-c2ccccc2)o1)c1cc(Cl)sc1Cl`, the inhibition was -2.3%.
For `COc1cccc(-c2cc(=O)c3cc(NC(=O)c4ccc(Cl)cc4)ccc3[nH]2)c1`, the inhibition is -2.5%.
`CCc1ccc(C(=O)COC(=O)[C@@H](NC(N)=O)[C@@H](C)CC)cc1`: the inhibition is 0.9%.
As for `CCNC(=S)N(Cc1c(C)noc1C)c1ccccc1`, the inhibition is -9.5%.
In the case of `COc1ccc(C2c3ccc(O)cc3Oc3ncn4nc(-c5ccncc5)nc4c32)cc1OC` (configuration not stated), the inhibition was 5.3%.
With `COc1ccc(-c2ccc(-c3nnc(Cc4ccc(OC)c(OC)c4)o3)cc2)cc1`, the inhibition is -4.2%.
Consider `O=S1(=O)CC=C(CSC(=S)NC2CCS(=O)(=O)C2)C1` (configuration not stated), for which the inhibition was 71.8% (active).
Take `Cc1noc(C)c1CN(C(=S)NC1CC1)c1ccccc1`: the inhibition was 4.1%.
On to `CC1CCN(CCc2nc3cc(NS(=O)(=O)c4ccccc4)ccc3n2C)CC1`, for which the inhibition is -11.2%.
As for `O=C(O)/C=C/c1cccnc1`, the inhibition was 10.5%.
As for `Cc1ccc(-c2ccccc2[C@@H]2C[C@H]3CN(C)C(=O)[C@]34CCCN24)o1`, the inhibition was -2.8%.
Next, `Cc1cc(/C=C2\SC(=O)N(C)C2=O)c(C)n1-c1ccc(S(N)(=O)=O)cc1`: 5%.
Next, `Cc1ccc(N/N=C(\C#N)C(=N)N2CCCCC2)cc1`: 2.6%; `COc1ccc(OC)c(-c2csc(NC(=O)c3ccc(OCC4CCCO4)cc3)n2)c1` (configuration not stated): -3%; `O=C(/C=C/c1ccco1)NC(=S)Nc1ccccc1N1CCCC1`: 23%.
`O=C(Nc1ccccc1Cl)Nc1ccccc1Cl`: the inhibition was 1.2%.
As to `Nn1c(SCC(=O)Nc2ccc(F)cc2)nnc1-c1cccnc1`, the inhibition was 16.8%.
Consider `CN(CC(=O)Nc1cccc(F)c1)CC(=O)Nc1ccccc1Oc1ccccc1`, for which the inhibition was 2.5%.
Next, `C=C(c1ccc(OC)cc1)c1ccc(OC)cc1`: -8%.
Consider `CC(=O)C1=C(C)NC(SCC(=O)c2ccc(F)cc2)=C(C#N)C1c1ccco1` (configuration not stated), for which the inhibition is 16.8%.
Take `Cc1ccc(NC(=O)CSc2nnc3n2CCCCC3)cc1`: the inhibition was 4.6%.
`Cc1ccc(-c2c3c(=O)n(C)c(=O)n(C)c3cn2N2CCOCC2)cc1`: the inhibition was -4%.
Next, `CCOC(=O)c1c(-c2ccccc2)oc2ccc(O)c(CN3CCCC3)c12`: -1.6%; `COc1ccc(C(=O)N[C@H](C(=O)NCC2CCCCC2)C(C)C)cc1`: 6.5%.
On to `S=c1[nH]nc(CSCc2ccccc2Cl)n1-c1ccccc1`, for which the inhibition is 1%.
Turning to `COc1cc(/C=N/NC(=O)C2CC(=O)N(c3ccc(C)cc3)C2)cc(OC)c1OC` (configuration not stated), the inhibition was 6.8%.
Take `CCCc1ccc(Oc2c(-c3ccc(O)c(C)c3O)n[nH]c2C)cc1`: the inhibition was 1%.
As to `COC(=O)c1cc(C#N)c(Oc2ccc(F)cc2)nc1C`, the inhibition is 20.6%.
`COc1ccc(Cn2ccnc2SCC(=O)Nc2nnc(C)s2)cc1`: the inhibition is -0.9%.
On to `COc1ccc(Oc2c(-c3ccc(O)cc3O)n[nH]c2C)cc1`, for which the inhibition was 11%.
Consider `Cc1ccc(Cn2c(=N)n(CC(=O)c3ccc([N+](=O)[O-])cc3)c3ccccc32)cc1`, for which the inhibition was 44.2%.
As for `CC(=O)Nc1ccc(S(=O)(=O)NCC(=O)OCC(=O)N2CCc3ccccc32)cc1`, the inhibition is -1.9%.
For `Cc1c([C@H]2[C@@H](CC#N)C2(C)C)c2ccccc2n1C` the value was -0.3%; for `CN(C)S(=O)(=O)NCCNC(=O)c1cc(OCC(F)(F)F)ccc1OCC(F)(F)F`, -3.8%; for `CC(NC(=O)Cn1nc(C(=O)O)c2ccccc2c1=O)C12CC3CC(CC(C3)C1)C2` (configuration not stated), -2.7%.
As for `COc1ccc(NC(=O)C(Cl)=C(Cl)Cl)cn1`, the inhibition is 6.1%.
In the case of `CC(NCC(O)COCc1ccc(Cl)cc1)c1ccccc1` (configuration not stated), the inhibition was 0.4%.
With `COc1cc(NC(=O)c2cnn3c(C(F)F)cc(C4CC4)nc23)c(OC)cc1Cl`, the inhibition was 14.7%.
With `Cc1cc(C)n(CC(=O)O)c(=O)c1[N+](=O)[O-]`, the inhibition is 1.7%.
With `COc1ccc(-c2oc(/N=C/N3CCCC3)c(C#N)c2-c2ccc(OC)cc2)cc1`, the inhibition is 14.8%.
Regarding `Cc1nc2ccccc2nc1OCc1cccc([N+](=O)[O-])c1`, the inhibition was 6.2%.
For `CC1CC(N(C(=O)c2ccco2)c2ccccc2)c2ccccc2N1` (configuration not stated) the value was 10.3%.
`O=C(N/N=C/c1cccn1-c1ccc([N+](=O)[O-])cc1)C(O)c1ccccc1` (configuration not stated): the inhibition was 16.8%.
For `O=C(O)CNS(=O)(=O)c1ccc2c(c1)C(=O)c1cc(S(=O)(=O)NCC(=O)O)ccc1-2` the value was -7.8%; for `CCOC(=O)Cc1c(Cl)c2ccccc2[nH]c1=O`, -1.4%; for `CC(C)(C)OC(=O)CC12CCCCC1NC(=O)O2` (configuration not stated), -7.6%.
Consider `N=c1n(Cc2ccccc2)c2ccccc2n1CC(O)COc1ccccc1` (configuration not stated), for which the inhibition was 50.2%.
